Source: PubChem BioAssay (National Center for Advancing Translational Sciences (NCATS))
Compounds with a hit are over-represented: about 6.3% of the library has one in this group of screens.
HepG2 tox = kills HepG2 cells in TGF-b inhibitor counter-screen; HepG2 CAGA-GFP viability, ATP luminescence, 18 h; Potency, µM (series often up to 46.1 µM), most hits filed as cytotoxic; 410,000 compounds, 0.76% hits
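HepG2 CAGA-GFP cells (1000/well, DMEM with 1% FBS) received compound, then TGF-beta at 500 pg/mL final, and were incubated 18 hours at 37 degrees C. Viability was read by CellTiter-Glo luminescence. Media-only wells were set as complete cell-killing and DMSO as no toxicity.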
TGFb inhibitor = TGF-b pathway inhibition | AID 588855 | HepG2 CAGA-GFP TGF-b/SMAD3 reporter, GFP fluorescence, 18 h; TGF-beta stimulated, 500 pg/mL final | Potency, µM (series often up to 46.1 µM), most hits filed as inhibitors | 410,000 compounds, 1.2% hits; note: nearly all actives have a fitted effect of over 65% in size
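TGF-beta reporter screen: HEPG2 CAGA-GFP, 1% FBS, 500 pg/mL TGF-beta final, 18 h; per-cell GFP summed per well; curves fitted and categorized by class.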
ATXN viability = reduces viability in counter-screen for ATXN expression inhibitors; S2 cells (HEK-293 line with an ATXN2-luciferase reporter) viability, CellTiter-Fluor protease fluorescence, 24 h; 400,000 compounds, 0.49% hits; Potency, µM (highest dose often 56.7 µM), actives largely listed as cytotoxic; AID 651635; note: nearly all actives have a fitted effect of over 40% in size
RORg inh = ROR gamma (mouse) transcription inhibition; AID 2551; P51450; 310,000 compounds, 5.4% hits; Drosophila S2 Gal4-RORgamma UAS-luciferase reporter, 20 h; Potency, µM (doses to about 53.6 µM), actives largely listed as inhibitors; note: nearly all actives have a fitted effect of over 60% in size
Target sequence (P51450 whole entry, looked up, the tested form may be a part): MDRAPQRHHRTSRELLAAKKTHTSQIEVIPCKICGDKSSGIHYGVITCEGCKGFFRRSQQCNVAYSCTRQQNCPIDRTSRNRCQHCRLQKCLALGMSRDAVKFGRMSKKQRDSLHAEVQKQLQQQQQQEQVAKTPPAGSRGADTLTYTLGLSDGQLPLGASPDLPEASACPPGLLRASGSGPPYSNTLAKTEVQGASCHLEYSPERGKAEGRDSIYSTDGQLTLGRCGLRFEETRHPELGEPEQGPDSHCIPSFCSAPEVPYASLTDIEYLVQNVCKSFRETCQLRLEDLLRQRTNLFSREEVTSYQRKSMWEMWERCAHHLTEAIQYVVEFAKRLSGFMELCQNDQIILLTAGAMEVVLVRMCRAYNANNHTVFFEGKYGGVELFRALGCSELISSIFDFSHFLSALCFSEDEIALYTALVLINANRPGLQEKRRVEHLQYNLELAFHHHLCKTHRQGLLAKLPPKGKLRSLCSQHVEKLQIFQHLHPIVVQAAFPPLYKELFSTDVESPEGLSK
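Luminescence from a UAS-regulated Photinus luciferase reporter in stably transfected Drosophila Schneider cells is measured; decreased signal marks ROR gamma inhibition. Fusion expression is induced by 700 uM copper sulfate for 20 hr.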
ATXN2 expr inh = reduces ATXN2 reporter expression in HEK-293 cells; AID 1745845; 360,000 compounds, 0.72% hits; Potency, µM (titrated, usually from 57 µM), most hits filed as inhibitors; HEK-293 ATXN2-luciferase reporter, luminescence, 24 h; note: nearly all actives have a fitted effect of over 55% in size
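ATXN2-luciferase reporter cells (luciferase flanked by upstream and downstream ATXN2 gene portions) were treated 24 h at 37 °C with compounds at up to 57 uM. SteadyGlo luminescence gave expression; GF-AFC fluorescence gave viability.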
VP16 counter = counter-screen for ROR gamma inhibitors: Gal4-VP16 reporter. Drosophila S2 Gal4-VP16 UAS-luciferase, luminescence, 20 h. Potency, µM (series often up to 53.6 µM), most hits filed as inhibitors. 310,000 compounds, 3.5% hits. AID 2546;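 note: Gal4-VP16 expression switched on by copper sulfate through the metallothionein promoter; nearly all actives have a fitted effect of over 50% in size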
Of the large screens only hits and unclear results are named; the others gave an inactive call. Calls come from the whole dose curve; as a rule, active = well fitted curve in the direction sought with a large enough effect; inconclusive = small, poorly fitted or top-dose-only effect, or another doubt; inactive = no such curve, though single readings can be large; an effect the other way counts as inactive or inconclusive.

OC(c1ccc(Cl)cc1)c1ncc(-c2cccc(C(F)(F)F)c2)[nH]1 (configuration not stated)	HepG2 tox 10µM, TGFb inhibitor inconclusive, ATXN2 expr inh inconclusive (no result: RORg inh, VP16 counter)
CCCn1c(CCc2ccccc2)n[nH]c1=S	RORg inh 7.1µM, VP16 counter 18µM
C/C(=N\Nc1nc2ccccc2s1)c1ccc(Br)s1	TGFb inhibitor 12.6µM, RORg inh 7.08µM, VP16 counter inconclusive (no result: ATXN viability)
O=C(Nc1ccc2c(c1)OCO2)Nc1ccc2c(c1)OCO2	none
COc1ccc(CNC(=O)C2CCN(c3nnc(-n4cccc4CNc4ccc(C)cc4)s3)CC2)c(OC)c1	none (no result: TGFb inhibitor, ATXN viability, RORg inh, ATXN2 expr inh, VP16 counter)
Cc1nn(C)c(C(=O)Nc2ccc(Cn3cccn3)cc2)c1[N+](=O)[O-]	none
CCCCC(=O)NC(=S)Nc1cccc(NC(=O)c2ccccc2)c1	RORg inh 2.2µM, VP16 counter 7.9µM
Cc1ccc(-c2sc(-c3ccccc3)nc2CC(=O)Nc2ccccc2F)cc1	TGFb inhibitor inconclusive, RORg inh inconclusive, VP16 counter 5.01µM
CN(C)c1ccc(/C=N/NC(=O)c2cc(=O)[nH]c3ccccc23)cc1	none (no result: ATXN2 expr inh)
O=C1OCCC1Sc1nc2ccccc2c(=O)n1Cc1ccc(F)cc1 (configuration not stated)	RORg inh 4µM, VP16 counter 8.9µM
Cc1cccc(NC(c2ccc(O)cc2)c2ccc3ccc(C)nc3c2O)n1 (configuration not stated)	TGFb inhibitor inconclusive, RORg inh 10µM
S=C(NCCCc1cnc[nH]1)NCCCN(Cc1ccccc1)c1ccc(Br)cn1	TGFb inhibitor inconclusive (no result: RORg inh, VP16 counter)
CCN(CC)c1ccc(/C=N/NC(=O)c2ccc(Br)o2)cc1	RORg inh inconclusive, VP16 counter inconclusive
Cc1onc(-c2ccccc2Cl)c1C(=O)Nc1ccc(F)c(F)c1	none (no result: ATXN viability, ATXN2 expr inh)
O=C(CSc1cccc2cccnc12)Nc1ccc(S(=O)(=O)N2CCOCC2)cc1	TGFb inhibitor inconclusive, ATXN viability 11µM, RORg inh 5.6µM, ATXN2 expr inh 13µM, VP16 counter inconclusive
O=C(N/N=C/c1ccc(OCC(=O)N2CCOCC2)cc1)c1ccccc1Cl	none
CC(C)NC(=S)NC(=O)c1ccc(Cl)cc1Cl	RORg inh 8.91µM, VP16 counter 10µM
Nc1nc(=S)[nH]c2c1C1(CCCC1)Cc1ccccc1-2	RORg inh 6.31µM, VP16 counter 8.91µM
Cc1ccc(C2CC(c3ccc(Cl)cc3)=NNC2=O)cc1 (configuration not stated)	RORg inh inconclusive, VP16 counter 14µM
CCOc1ccc(C(=O)/C=C/Nc2ccc(S(=O)(=O)N=C(N)N)cc2)cc1	TGFb inhibitor 20µM, ATXN viability inconclusive
OC(CNCc1ccco1)Cn1c2ccccc2c2ccccc21 (configuration not stated)	HepG2 tox 18µM, TGFb inhibitor inconclusive
CCC(COC)NC(=O)c1cnn(-c2ncc3c(n2)-c2ccccc2CCC3)c1C (configuration not stated)	none (no result: HepG2 tox, TGFb inhibitor, RORg inh, ATXN2 expr inh, VP16 counter)
S=C(NCCCc1cnc[nH]1)NCCCN(Cc1ccc(Cl)cc1)c1ncc(Br)cn1	TGFb inhibitor 18µM (no result: ATXN viability, RORg inh, ATXN2 expr inh, VP16 counter)
COc1ccc(Cl)cc1NC(=O)Cn1c(=O)c(-c2ccccc2NC(C)=O)nc2ccccc21	none (no result: ATXN viability, RORg inh, ATXN2 expr inh, VP16 counter)
S=C(Nc1cccnc1)NC1CCCC1	none
CC1Cc2ccccc2N1S(=O)(=O)c1nnc(NC(=O)c2ccccc2)s1 (configuration not stated)	TGFb inhibitor 14µM, ATXN viability inconclusive (no result: RORg inh, VP16 counter)
CCOc1ccc(CNC(=O)C2CCCN(S(=O)(=O)c3ccc4c(ccn4C)c3)C2)cc1 (configuration not stated)	ATXN viability inconclusive (no result: RORg inh, VP16 counter)
C=C1C=C(C(F)F)n2ncc(C(=O)NCc3ccccc3)c2N1	none (no result: ATXN viability, RORg inh, ATXN2 expr inh, VP16 counter)
O=C(Nc1nc2ccccc2[nH]1)c1ccccc1OC(F)F	TGFb inhibitor inconclusive, RORg inh 7.9µM, ATXN2 expr inh inconclusive, VP16 counter 10µM
C/C(=N\NC(=O)c1ccccn1)c1ccc(C(=O)O)s1	none (no result: HepG2 tox, TGFb inhibitor, ATXN viability, ATXN2 expr inh)
CCCOc1ccc2c(c1)CC[C@@H]1[C@@H]2CC[C@]2(C)C(OC)CC[C@@H]12 (some centres not stated)	none (no result: HepG2 tox, TGFb inhibitor, RORg inh, VP16 counter)
CCCCN(C)S(=O)(=O)c1ccc(C(=O)Nc2nnc(-c3cccs3)o2)cc1	RORg inh 0.32µM, VP16 counter 0.89µM (no result: HepG2 tox, TGFb inhibitor, ATXN viability, ATXN2 expr inh)
CNS(=O)(=O)c1cn(CC(=O)Nc2ccc(OC)cc2OC)cc1S(=O)(=O)NC	none (no result: ATXN viability, RORg inh, ATXN2 expr inh, VP16 counter)
CCOc1ccc(-c2n[nH]c(C)c2-c2ccccc2OC)c(O)c1	RORg inh 2µM, VP16 counter inconclusive
COc1ccc(/C=C\c2nccc3c2[nH]c2ccccc23)cc1	none (no result: ATXN viability, RORg inh, ATXN2 expr inh, VP16 counter)
COc1ccc(-c2nnc(-c3ccc(F)cc3)o2)cc1	none (no result: ATXN viability)
CCCc1cnc(Nc2nc(C(N)Cc3ccc(OC)cc3)cs2)nc1 (configuration not stated)	HepG2 tox 11µM, TGFb inhibitor inconclusive, ATXN viability inconclusive, ATXN2 expr inh inconclusive (no result: RORg inh, VP16 counter)
CCOc1ccc(S(=O)(=O)Nc2ccccc2C(=O)N/N=C/c2c(OC)ccc3ccccc23)cc1	RORg inh 6.3µM, VP16 counter 5.6µM
CCC(=O)N1CCCC1(C)C(=O)Nc1cc(OC)ccc1OC (configuration not stated)	none (no result: RORg inh, VP16 counter)
O=C(Nc1nnc(-c2ccccc2)o1)c1cccc(N2C(=O)CCC2=O)c1	RORg inh 2.5µM, VP16 counter 4.5µM
Cc1cc(C)nc(-n2nc(C)cc2NC(=O)CNCc2ccccc2)n1	RORg inh 5.6µM, VP16 counter inconclusive
CC(C)n1c(=S)[nH]c2scc(-c3cccs3)c2c1=O	TGFb inhibitor inconclusive, RORg inh inconclusive, ATXN2 expr inh inconclusive
Cn1c(=O)c(-c2cc(F)cc(F)c2)nc2cnc(Nc3ccccc3)nc21	RORg inh 10µM, VP16 counter inconclusive (no result: HepG2 tox, TGFb inhibitor, ATXN viability, ATXN2 expr inh)
CCCCn1c(C)cc2c(c1=O)C1O[C@](c3ccsc3)(Cc3ccccc31)O2	none (no result: HepG2 tox, TGFb inhibitor, ATXN viability, ATXN2 expr inh)
Cc1cccc(CSc2cccc3cccnc23)c1	TGFb inhibitor inconclusive, ATXN viability inconclusive, RORg inh 4.5µM, ATXN2 expr inh inconclusive, VP16 counter 7.9µM
CCOC(=O)Cc1csc(NC(=O)c2ccc3ccccc3n2)n1	RORg inh 6.3µM, VP16 counter inconclusive
COc1ccc(C2=C(Nc3ccc(Br)c(C)c3)c3ccccc3C2=O)cc1	TGFb inhibitor 14.1µM, ATXN viability inconclusive (no result: RORg inh, VP16 counter)
S=C(NCCCc1cnc[nH]1)NCCCN(Cc1ccc(Cl)cc1)c1ccc(Br)cn1	TGFb inhibitor inconclusive, ATXN viability 28µM, ATXN2 expr inh inconclusive (no result: RORg inh, VP16 counter)
CC1(C)CC(C)(c2ccc(O)cc2O)N(c2ccc3ccccc3c2)C(=S)N1 (configuration not stated)	TGFb inhibitor inconclusive, RORg inh 7.9µM, VP16 counter inconclusive
O=C(N/N=C/c1ccco1)c1cc(C2CC2)nc2ccccc12	none (no result: HepG2 tox, TGFb inhibitor, ATXN viability, ATXN2 expr inh)
CCOc1ccccc1Nc1nc(N)nc(CN(C)C2CCCCC2)n1	RORg inh 11µM
